Among the data in PubChem BioAssay (EPA / NIEHS) are outcome and AC50 values, retold here.

What all share (settings): mRNA level, 48 h; actives raise or lower the signal
Read-out in assay [1]: Cytochrome P450 7A1 (Homo sapiens) (UniProt P22680)
Nature of the assay: LTEA_HepaRG_CYP7A1: Life Technologies and Expression Analysis (LTEA) Assay for Cytochrome P450 7A1 (CYP7A1) using HepaRG (AID 2283496). The gist of the method: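 Gene expression endpoint in human HepaRG liver cells treated for 48 h with test chemicals (up to 100 uM, 0.5% DMSO). Values come from bidirectional concentration-response fitting versus DMSO.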

Read-out in assay [2]: Glutathione S-Transferase (GSTA2), GSTA2 (gene 2939)
Nature of the assay: LTEA_HepaRG_GSTA2: Life Technologies and Expression Analysis (LTEA) Assay for Glutathione S-Transferase (GSTA2) using HepaRG (AID 2283497). The method, boiled down:
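Differentiated human HepaRG cells were exposed in duplicate for 48 h in serum-free induction medium, 8 points from 100 uM top in half-log steps, 0.5% DMSO. GSTA2 mRNA was measured by TaqMan qRT-PCR, normalized to ACTB, GAPDH and POLR2A; bidirectional fit versus DMSO.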

Read-out in assay [3]: Glutamate-cysteine ligase catalytic (GCLC), GCLC (gene 2729)
Nature of the assay: LTEA_HepaRG_GCLC: Life Technologies and Expression Analysis (LTEA) Assay for Glutamate-cysteine ligase catalytic (GCLC) using HepaRG (AID 2283498). The gist of the method:
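Differentiated HepaRG cells exposed 48 h in serum-free induction medium, eight-point half-log series topping at 100 uM in 0.5% DMSO, duplicates. GCLC mRNA by qRT-PCR normalized to ACTB, GAPDH and POLR2A, fitted bidirectionally versus DMSO.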

Read-out in assay [4]: growth arrest and DNA damage 45 (GADD45G), GADD45G (gene 10912)
Nature of the assay: LTEA_HepaRG_GADD45G: Life Technologies and Expression Analysis (LTEA) Assay for growth arrest and DNA damage 45 (GADD45G) using HepaRG (AID 2283499). The method, boiled down:
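GADD45G transcript level by qRT-PCR (housekeeping-normalized: ACTB, GAPDH, POLR2A) after 48 h chemical treatment of a single HepaRG lot in serum-free induction medium; eight-point half-log series up to 100 uM in 0.5% DMSO, duplicates, up- or down-regulation scored.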

Read-out in assay [5]: Glutamate-cysteine ligase regulatory (GCLM), GCLM (gene 2730)
Nature of the assay: LTEA_HepaRG_GCLM: Life Technologies and Expression Analysis (LTEA) Assay for Glutamate-cysteine ligase regulatory (GCLM) using HepaRG (AID 2283500). The method, boiled down: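 Human liver HepaRG cultures receive test chemicals for 48 hours at up to 100 uM in 0.5% DMSO. GCLM expression is measured by qRT-PCR and analysed for increases or decreases against vehicle.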

Read-out in assay [6]: Glutathione S-transferase M3 (GSTM3), GSTM3 (gene 2947)
Nature of the assay: LTEA_HepaRG_GSTM3: Life Technologies and Expression Analysis (LTEA) Assay for Glutathione S-transferase M3 (GSTM3) using HepaRG (AID 2283501). The gist of the method: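 GSTM3 transcript levels came from Fluidigm TaqMan qRT-PCR normalized to three housekeeping genes, fitted in both directions against DMSO. HepaRG cultures received chemicals for 48 h in serum-free induction medium (0.5% DMSO), 8 half-log concentrations up to 100 uM, duplicate.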

Read-out in assay [7]: Heat shock 70 kDa protein 1 (HSPA1A), gene 3303
Nature of the assay: LTEA_HepaRG_HSPA1A: Life Technologies and Expression Analysis (LTEA) Assay for Heat shock 70 kDa protein 1 (HSPA1A) using HepaRG (AID 2283502). The method, boiled down:
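HSPA1A induction in human HepaRG liver cells is measured after 48 h of chemical treatment (100 uM maximum, 0.5% DMSO vehicle). Expression comes from qRT-PCR normalized to endogenous controls.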

Read-out in assay [8]: 3-Hydroxy-3-Methylglutaryl-CoA Synthase 2 (HMGCS2), HMGCS2 (gene 3158)
Nature of the assay: LTEA_HepaRG_HMGCS2: Life Technologies and Expression Analysis (LTEA) Assay for 3-Hydroxy-3-Methylglutaryl-CoA Synthase 2 (HMGCS2) using HepaRG (AID 2283504). The method, boiled down: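 Readout is HMGCS2 transcript by qRT-PCR, housekeeping-normalised (ACTB/GAPDH/POLR2A) and fitted bidirectionally against 0.5% DMSO. Differentiated HepaRG cells received chemicals 48 h, duplicate wells, eight half-log concentrations topping at 100 uM.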

Read-out in a further assay: HGF (gene 3082)
Nature of the assay: LTEA_HepaRG_HGF: Life Technologies and Expression Analysis (LTEA) Assay for Hepatocyte Growth Facto (HGF) using HepaRG (AID 2283505). The method, boiled down:
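HGF transcript was quantified by TaqMan qRT-PCR against three housekeeping genes after 48 h treatment of HepaRG cells. Exposure ran in duplicate over eight half-log steps topping at 100 uM in 0.5% DMSO vehicle.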

Read-out in assay [9]: Hypoxia-inducible factor 1-alpha (Homo sapiens) (UniProt Q16665)
Nature of the assay: LTEA_HepaRG_HIF1A: Life Technologies and Expression Analysis (LTEA) Assay for Hypoxia-inducible factor 1 (HIF1A) Trancription factor using HepaRG (AID 2283503).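 Note: HIF1A transcript by TaqMan qRT-PCR normalized to ACTB GAPDH and POLR2A.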 The gist of the method: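 HepaRG, 48 h exposure, 8-pt half-log series from 100 uM, 0.5% DMSO vehicle, duplicates. Readout: HIF1A transcript by qRT-PCR (Fluidigm array), housekeeping-normalised. Bidirectional curve fit vs DMSO baseline.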

Calls of active or inactive are those of the source. Rule for the calls: active = hit-call score of the fitted dose curve at least 0.9, where 1 is the maximum; inactive = score below 0.9.

Chain of Hypoxia-inducible factor 1-alpha (Homo sapiens) (Q16665 whole entry, looked up): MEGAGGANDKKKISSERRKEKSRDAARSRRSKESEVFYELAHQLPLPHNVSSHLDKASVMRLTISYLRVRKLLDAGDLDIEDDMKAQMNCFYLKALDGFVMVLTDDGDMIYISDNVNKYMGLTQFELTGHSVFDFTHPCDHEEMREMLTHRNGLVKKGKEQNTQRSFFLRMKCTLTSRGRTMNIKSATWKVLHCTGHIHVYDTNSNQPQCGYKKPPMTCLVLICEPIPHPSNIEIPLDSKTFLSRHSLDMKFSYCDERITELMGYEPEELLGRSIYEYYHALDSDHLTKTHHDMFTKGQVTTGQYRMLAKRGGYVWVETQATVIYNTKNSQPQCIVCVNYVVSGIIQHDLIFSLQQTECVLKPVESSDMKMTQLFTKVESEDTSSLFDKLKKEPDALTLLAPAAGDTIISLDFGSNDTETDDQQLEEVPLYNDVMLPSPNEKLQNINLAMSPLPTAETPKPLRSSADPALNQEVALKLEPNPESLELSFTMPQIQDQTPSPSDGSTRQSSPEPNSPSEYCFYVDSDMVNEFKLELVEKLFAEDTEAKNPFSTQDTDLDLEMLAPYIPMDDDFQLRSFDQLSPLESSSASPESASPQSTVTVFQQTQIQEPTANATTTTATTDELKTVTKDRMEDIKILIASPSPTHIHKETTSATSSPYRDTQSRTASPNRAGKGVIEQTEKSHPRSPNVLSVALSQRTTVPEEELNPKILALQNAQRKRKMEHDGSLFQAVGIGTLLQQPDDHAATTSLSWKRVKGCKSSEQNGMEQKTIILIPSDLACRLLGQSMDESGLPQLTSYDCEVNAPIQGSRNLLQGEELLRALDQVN

For `COc1cc(Cl)c(OC)cc1Cl`, the compound was called inactive in assay [1], in assay [2], in [3], in [4], in [5] and in assay [6]. The compound was classed as inactive (in [7]; in assay [8]; in the assay with HGF (gene 3082)).

As for `CS(=O)(=O)c1cc(C(F)(F)F)ccc1C(=O)c1cnoc1C1CC1`, the compound was called inactive in [1], in [2], in assay [3], in assay [4], in assay [5] and in assay [6]. For the same compound, the result in [7], in assay [9] and in [8] was inactive.

With `Clc1nc(Cl)nc(Nc2ccccc2Cl)n1`, the result in assay [1], in assay [2], in assay [3], in [4], in assay [5] and in assay [6] was inactive. For the same compound, the result in assay [7], in assay [9] and in assay [8] was inactive.

For `CNC(=O)N(C)c1nnc(C(C)(C)C)s1`, the compound was called inactive in assay [1], in assay [2], in assay [3], in assay [4], in [5] and in assay [6]. For the same compound, the compound was called inactive (in assay [7]; in [8]; with HGF (gene 3082)).

In the case of `Cc1ccc(N=CN(C)C=Nc2ccc(C)cc2C)c(C)c1`, the compound was classed as inactive in assay [1], in assay [2], in [3], in assay [4], in assay [5] and in assay [6]. Further, the compound was classed as inactive in assay [7], in [9] and in assay [8].

As for `CC1(C)CON(Cc2ccccc2Cl)C1=O`, the compound was classed as inactive in assay [1], in assay [2], in assay [3], in assay [4], in [5] and in assay [6]. Also, the outcome in [7], in assay [9] and in [8] was inactive.

As for `CCSC(=O)N1CCCCCC1`, the compound was classed as inactive in assay [1], in [2], in assay [3], in [4], in [5] and in assay [6]. Also, the compound was classed as inactive in [7], in assay [9] and in assay [8].

What is called AC50 is the midpoint of the concentration-response curve, whichever way the signal moves. As to `COCC(C)N(C(=O)CCl)c1c(C)csc1C` (centres undefined), the AC50 is 29.5 µM (active) in assay [1], 25 µM (active) in assay [2] and 50 µM (active) in [3]. The result in [4], in assay [5], in [6], in assay [7] and in [8] was inactive.

With `Cn1c(-c2ccccc2)cc(-c2ccccc2)[n+]1C`, the AC50 in [1] is 57.2 µM (active); in assay [2] it was 65.9 µM (active); in assay [3], 82.3 µM (active); in assay [4], 50 µM (active); in assay [6], 85.7 µM (active); in [8] it was 35 µM (active). The call in assay [5] and in assay [9] was inactive.

As to `CCOC(=O)C(C)OC(=O)c1cc(Oc2ccc(C(F)(F)F)cc2Cl)ccc1[N+](=O)[O-]` (centres undefined), the concentration at half-maximal activity (AC50) in assay [1] is 50 µM (active); in assay [2], 84.3 µM (active); in [4], 3.82 µM (active); in assay [8], 1.38 µM (active). For the same compound, the result in [3], in [5], in [6], in assay [7] and in [9] was inactive.

With `Nc1c(Cl)c(F)nc(OCC(=O)O)c1Cl`, the compound was called inactive in assay [1], in assay [2], in [3], in [4], in assay [5] and in assay [6]. In addition, the result in assay [9] and in assay [8] was inactive.

On to `Cc1cnc(C2=NC(C)(C(C)C)C(=O)N2)c(C(=O)O)c1` (centres undefined), for which the call in assay [1], in assay [2], in [3], in [4], in assay [5] and in assay [6] was inactive. Also, the compound was called inactive (in assay [7]; in assay [9]; in [8]; in the assay with HGF (gene 3082)).

Take `CCCC(=NOCC)C1=C(O)CC(CC(C)SCC)CC1=O` (centres undefined): the call in [1], in assay [2], in [3], in [4], in assay [5] and in [6] was inactive. The result (in [7]; in [9]; in assay [8]; in the assay with HGF (gene 3082)) was inactive.

As for `CC1(C)CCC(=Cc2ccc(Cl)cc2)C1(O)Cn1cncn1` (centres undefined), the AC50 in assay [1] is 4.96 µM (active). The outcome in assay [2], in [3], in assay [4], in assay [5], in [6] and in assay [9] was inactive. In addition, in assay [8], the outcome was inactive.

As to `O=c1n(Cl)c(=O)n(Cl)c(=O)n1Cl`, the call in assay [1], in assay [2], in assay [3], in [4], in assay [5] and in assay [6] was inactive. Besides, the compound was called inactive in assay [7], in assay [9] and in [8].

Regarding `COP(=O)(OC)O/C(C)=C/C(=O)N(C)C`, the result in assay [1], in [2], in [3], in [4], in assay [5] and in [6] was inactive. The outcome in [9] and in assay [8] was inactive.

As to `O=C1C2CC=CCC2C(=O)N1SC(Cl)(Cl)Cl` (centres undefined), the call in assay [1], in assay [2], in assay [3], in assay [4], in assay [5] and in assay [6] was inactive. For the same compound, the result in assay [7], in assay [9] and in assay [8] was inactive.

In the case of `Nc1c(Cl)c(Cl)nc(C(=O)O)c1Cl`, the call in assay [1], in assay [2], in assay [3], in assay [4], in assay [5] and in assay [6] was inactive. Also, the compound was called inactive in assay [7], in [9] and in [8].

Take `COC(=O)NC(=S)Nc1ccccc1NC(=S)NC(=O)OC`: the compound was classed as inactive in assay [1], in [2], in [3], in [4], in [5] and in assay [6]. In addition, the compound was classed as inactive in [7], in [9] and in assay [8].

For the compound `COC(=O)N(C(=O)N1CO[C@@]2(C(=O)OC)Cc3cc(Cl)ccc3C2=N1)c1ccc(OC(F)(F)F)cc1`, the AC50 in assay [1] is 31.8 µM (active); in assay [2], 51.3 µM (active); in [8] it was 40 µM (active). Also, the compound was classed as inactive in assay [3], in assay [4], in [5], in [6] and in [9].

Regarding `N#CN=C1SCCN1Cc1ccc(Cl)nc1`, the result in assay [1], in [2], in assay [3], in assay [4], in assay [5] and in assay [6] was inactive. In addition, the compound was called inactive in assay [7], in [9] and in [8].

`COCc1cnc(C2=NC(C)(C(C)C)C(=O)N2)c(C(=O)O)c1` (centres undefined): the compound was classed as inactive in assay [1], in assay [2], in assay [3], in assay [4], in assay [5] and in assay [6]. Besides, the compound was classed as inactive in assay [7], in assay [9] and in assay [8].
